The values below come from PubChem BioAssay.

A number with no mark means an inactive call. Active and inactive are the calls of the source.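 How the source made its calls: active means mean inhibition over 43.08%, the solvent-only control mean plus 3 SD; inactive means the rest.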

The target of this assay is Nuclear receptor coactivator 3 (Homo sapiens) (UniProt Q9Y6Q9). As to the kind of experiment: NCOA3 GAL4-fusion reporter inhibition – cell-based, luminescence, quadruplicate, confirmation (AID 588792).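 Further: 0% = DMSO treated cells and 100% = gossypol at 36 µM.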 As to conditions: HEK293 GAL4-SRC3 luciferase reporter, at 3.6 µM, stronger effect = higher value. For orientation: Reporter assays use an easily measured gene product as a stand-in for the process of interest.
Chain of Nuclear receptor coactivator 3 (Homo sapiens) (Q9Y6Q9 whole entry, looked up, the tested form may be a part): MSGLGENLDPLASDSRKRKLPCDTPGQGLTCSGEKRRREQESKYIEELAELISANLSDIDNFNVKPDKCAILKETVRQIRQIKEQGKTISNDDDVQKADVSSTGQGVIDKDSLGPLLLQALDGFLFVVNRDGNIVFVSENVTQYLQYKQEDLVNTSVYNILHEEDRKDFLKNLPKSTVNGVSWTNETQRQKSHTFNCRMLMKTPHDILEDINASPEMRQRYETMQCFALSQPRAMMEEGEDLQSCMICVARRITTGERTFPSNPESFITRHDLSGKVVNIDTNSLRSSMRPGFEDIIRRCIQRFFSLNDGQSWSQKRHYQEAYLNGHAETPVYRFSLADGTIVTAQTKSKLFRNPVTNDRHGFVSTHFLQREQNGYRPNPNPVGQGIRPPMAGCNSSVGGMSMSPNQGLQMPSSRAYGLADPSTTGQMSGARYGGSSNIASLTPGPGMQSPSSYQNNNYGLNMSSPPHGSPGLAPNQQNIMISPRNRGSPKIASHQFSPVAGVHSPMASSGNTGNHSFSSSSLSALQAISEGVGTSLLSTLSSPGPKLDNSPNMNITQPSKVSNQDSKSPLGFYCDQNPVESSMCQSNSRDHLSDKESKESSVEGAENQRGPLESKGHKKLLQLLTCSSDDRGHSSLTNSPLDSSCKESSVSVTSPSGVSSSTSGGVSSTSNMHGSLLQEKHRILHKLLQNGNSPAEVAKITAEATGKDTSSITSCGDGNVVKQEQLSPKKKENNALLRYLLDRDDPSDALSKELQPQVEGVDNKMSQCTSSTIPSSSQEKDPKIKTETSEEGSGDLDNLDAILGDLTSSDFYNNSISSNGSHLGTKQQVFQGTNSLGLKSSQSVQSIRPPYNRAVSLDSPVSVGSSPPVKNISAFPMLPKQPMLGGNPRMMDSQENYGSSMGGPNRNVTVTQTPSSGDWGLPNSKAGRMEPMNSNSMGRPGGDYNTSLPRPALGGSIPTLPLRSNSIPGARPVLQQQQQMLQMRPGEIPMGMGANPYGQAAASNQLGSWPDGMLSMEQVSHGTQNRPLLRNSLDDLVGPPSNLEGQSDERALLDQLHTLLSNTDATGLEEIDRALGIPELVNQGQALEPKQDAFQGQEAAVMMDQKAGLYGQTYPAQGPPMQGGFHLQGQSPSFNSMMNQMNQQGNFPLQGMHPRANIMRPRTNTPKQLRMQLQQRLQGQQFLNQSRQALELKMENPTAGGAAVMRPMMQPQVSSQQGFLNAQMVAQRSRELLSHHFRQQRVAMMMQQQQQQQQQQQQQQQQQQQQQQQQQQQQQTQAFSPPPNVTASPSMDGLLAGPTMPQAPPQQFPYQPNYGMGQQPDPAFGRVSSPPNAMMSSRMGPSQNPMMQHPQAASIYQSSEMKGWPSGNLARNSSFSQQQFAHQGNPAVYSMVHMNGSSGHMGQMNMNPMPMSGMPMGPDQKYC
On to `CC(=O)N1CCc2cc(S(=O)(=O)NCCC(=O)NCCc3ccc(Cl)cc3)ccc21`, for which the inhibition was -9.13%.

For `Cc1nc(Nc2nc(CSc3nc4ccccc4[nH]3)cc(=O)[nH]2)nc2ccccc12`, the inhibition was -5.42%.

As for `O=C(O)c1cc(NS(=O)(=O)c2ccc(N3CCOCC3)c([N+](=O)[O-])c2)cc(C(=O)O)c1`, the inhibition is 1.8%.

Take `O=C(Cn1cnc([N+](=O)[O-])n1)N/N=C/c1cc(Cl)ccc1O`: the inhibition is 20.3%.

Regarding `CCCc1nn(C)c(C(=O)Nc2cccc(Cl)c2)c1Cl`, the inhibition was 15%.

`CCCCNC1C(CC)C(CCC)C(C#N)(C#N)C1(C#N)C#N` (stereo not given): the inhibition is 3.79%.

For `Cc1ccc(S(=O)(=O)N2CCOCC2)cc1C(=O)Nc1cc(S(=O)(=O)N2CCCCC2)ccc1O`, the inhibition is -2.21%. With `CC1=C(NCCc2ccccc2)CCC1=O` the figure was 0.47%; with `Cc1cccc(NC(=O)c2cnn(C)c2)c1C`, -2.28%; with `O=C(NCCc1ccccn1)C(F)(F)C(F)(F)C(F)(F)C(F)(F)C(F)(F)C(F)(F)C(F)(F)C(F)F`, 9.78%. With `CCN(CC(=O)Nc1ccccc1C(F)(F)F)C(=O)c1ccc(N2C(=O)CCC2=O)cc1` the figure was -1.4%.

As to `Cc1ccc(-n2c(Cl)c(Cl)nc(Cl)c2=O)cc1`, the inhibition was 45.3% (active). With `COc1ccc2[nH]c(C(=O)N/N=C/c3ccc(O)cc3O)cc2c1` the figure was 54.5% (active); with `CC(C)(C)OC(=O)NCc1ccc(CNC(=O)c2[nH]cnc2C(=O)NC2CCN(C(=O)OC(C)(C)C)CC2)cc1`, 4.73%. With `Cc1cc(C=C2C(=O)c3ccccc3C2=O)c(C)n1-c1ccccc1` the figure was 67.5% (active); with `CC1CC(C)CN(c2nc(NCc3ccco3)nc(N)c2[N+](=O)[O-])C1` (stereo not given), 9.73%. Turning to `CC(=O)N1CCCc2cc(S(=O)(=O)N3CCCC(C(=O)NCc4ccc(Cl)cc4)C3)ccc21` (stereo not given), the inhibition is 4.47%.

`NC(=O)c1sc2nc3c(c(-c4ccco4)c2c1N)CCCC3`: the inhibition is 59.8% (active).

`C=CCc1cccc(/C=N/NC(=O)C[n+]2ccccc2)c1O`: the inhibition is 24.3%. With `CC(C)c1nc(Cl)c(C#N)c2c1CCCC2` the figure was 26%.

Take `CC(C)(C)c1cc(C(=O)N/N=C/c2ccccc2O)n(-c2ccccc2)n1`: the inhibition is 35.7%. With `O=C(COc1ccccc1[N+](=O)[O-])Nc1ccc(N2CCN(C(=O)c3cccs3)CC2)cc1` the figure was -7.09%.

As to `OCCNCCOc1ccc(Cl)c(Cl)c1`, the inhibition was 5.72%.

With `COc1ccc(CCN2C(=O)C(Oc3ccccc3C)C2c2ccc3c(c2)OCO3)cc1` (stereo not given), the inhibition was 2.45%. With `CC(C)(C)c1csc(Sc2ccc([N+](=O)[O-])cn2)n1` the figure was 13.1%; with `COc1ccc(Cl)cc1NC(=O)CN(C)CC(=O)Nc1c(C)n(C)n(-c2ccccc2)c1=O`, 14.8%; with `COc1cccc(/C=N/Nc2nc3ccccc3n3cnnc23)c1O`, 13.4%. With `CC12CN3CC(C)(CN(C1)C3c1ccccc1F)C2` (stereo not given) the figure was 2.53%; with `CCOc1cc(N2CCOCC2)c(OCC)cc1NC(=O)c1cc(-c2ccco2)nc2ccccc12`, 17.5%. With `COc1ccc(-c2nc3c(c(SCC(=O)N4CCOCC4)n2)Cc2c(CO)cnc(C)c2O3)cc1` the figure was 5.29%. Regarding `Cc1ccc(NC(=O)C2c3ccccc3-c3ccccc32)cc1`, the inhibition is 9.64%. With `Cc1cc[n+](C(C)C(=O)c2ccc(-c3ccccc3)cc2)cc1` (stereo not given) the figure was 8.52%; with `N#CCc1ccc(NC(=O)c2ccc(S(=O)(=O)N3CCOCC3)cc2)cc1`, -11.6%. With `CC(C(=O)N1c2ccccc2Sc2ccccc21)n1nnc(-c2cccs2)n1` (stereo not given) the figure was 2.33%; with `COC(=O)Cc1[nH]n(-c2nc3ccccc3s2)c(=O)c1C(C)=Nc1ccc(C)cc1`, 90.5% (active). With `CCOC(=O)CN(C(=O)COc1nc(C)cc(C)c1C#N)c1ccc(Cl)cc1` the figure was 4.25%.

In the case of `Cc1nc2c(-c3ccc(F)cc3)cnn2c(N)c1-c1ccc(F)cc1`, the inhibition was 12%. With `Cc1cccc(Nc2nc(-c3c(C)nc4ccccn34)cs2)c1` the figure was 19.1%; with `CC(=O)c1cc(CC=C(C)C)c(O)c(CC=C(C)C)c1O`, 4.99%; with `O=C(N/N=C\c1c(O)ccc2ccccc12)c1ccc(Cn2cccn2)o1`, 49.1% (active).

As usually defined, the inhibition is the change of the read-out against control, counted positive when it falls.
